The assay concerns Trichuris muris adult worms. The assay is described as follows: mean motility score (Paragon pixel variance) of adult worms (arbitrary units); higher = more motile worms, i.e. less anthelmintic effect; extreme values may be limits of the assay. The settings on record: 100 µM; 24 h. A digest of the protocol: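 Adult Trichuris muris worms were collected from infected NOD SCID mice and placed one per well in 96-well plates containing 100 μL RPMI-1640 with antibiotics and drug at 100 μM (1% v/v DMSO), then incubated for 24 h at 37°C and 5% CO2. Each plate was filmed on an automated phenotyping platform, capturing 200 frames 100 ms apart. The motility score came from Paragon pixel-variance analysis and was averaged over replicate wells. Every drug was tested with three worms in three wells on three separate occasions, alongside vehicle and positive controls.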

The compound `C[C@H](CS)C(=O)N1CCC[C@H]1C(=O)O` [captopril] showed a mean motility score of 3330.
`Cc1ccccc1C(OCCN(C)C)c1ccccc1.Cl` (centres undefined) [orphenadrine hydrochloride] yielded a mean motility score of 1810.
`CC(=O)O[C@]1(C(C)=O)CC[C@H]2[C@@H]3C=C(Cl)C4=CC(=O)CC[C@]4(C)[C@H]3CC[C@@]21C` [chlormadinone acetate] returned a mean motility score of 2750.
With `NNc1nncc2ccccc12` [hydralazine], the mean motility score was 1960.
`CC(C)N=c1cc2n(-c3ccc(Cl)cc3)c3ccccc3nc-2cc1Nc1ccc(Cl)cc1` [clofazimine] returned a mean motility score of 3290.
In turn, `Cc1nc2n(c(=O)c1CCN1CCC(c3noc4cc(F)ccc34)CC1)CCCC2` [risperidone] registered a mean motility score of 2130.
Turning to `CN(C)C/C=C/C(=O)Nc1cc2c(Nc3ccc(F)c(Cl)c3)ncnc2cc1O[C@H]1CCOC1` [afatinib], the mean motility score was found to be 0.
`Cc1c(-c2ccccc2)oc2c(C(=O)OCCN3CCCCC3)cccc2c1=O` [flavoxate] returned a mean motility score of 4070.
Under `COC(=O)C1=C(C)NC(C)=C(C(=O)OCCN(C)Cc2ccccc2)C1c1cccc([N+](=O)[O-])c1` (centres undefined) [nicardipine] stands 0.

These data come from the supplement of paper PMC10503962.
